FMDV inh: High Throughput Screening for Foot and Mouth Disease Virus Antivirals; Potency, µM (titrated, usually from 57.9 µM), for the others: top-dose activity change, negative = inhibition, actives largely listed as inhibitors; 410,000 tested, 1.2% active; AID 1159524, 2015; FMDV antiviral cell-based qHTS; calls by dose curve; tested in HEK293T cells; note: read-out not given here; potency is the fitted concentration of half-maximal effect; nearly all actives have a fitted effect of over 45% in size
MARV entry inh: qHTS for inhibitors of binding or entry into cells for Marburg Virus. Potency, µM (top dose mostly 37.8 µM), inactives show at the top dose activity change, negative = inhibition, usual class: inhibitors. 300,000 tested, 1.8% active. Marburg virus pseudotyped entry inhibition, cell reporter; calls by dose curve; tested in HEK293 cells; note: potency is the fitted concentration of half-maximal effect
HCMV antiviral: qHTS Assay for inhibitors of the human cytomegalovirus (HCMV). 410,000 tested, 4.5% active. HFF cells, HCMV-luciferase reporter, 72 h; stronger effect = lower value. activity change, negative = inhibition, % at 57.5 µM; in the data active = activity change below about -60%; inconclusive = no clear call, values can overlap the other calls; inactive = above about -39%
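Steps: HFFs plated, 16 h 37C; compounds added; HCMV-luciferase added to MOI 1 PFU/cell; 72 h 37C; OneGlo reagent, 5 min room temperature; luminescence read, normalized to controls.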
HCV inhibitor: qHTS Assay for Inhibitors of Hepatitis C Virus (HCV) | AID 651820, 2012 | 340,000 tested, 3.4% active | Huh7.5.1 HCVcc-Cre infection, luciferase reporter, 44 h | Potency, µM (doses to about 41.8 µM), without a hit: at the highest dose activity change, negative = inhibition, usual class: inhibitors; active = well fitted inhibition curve with a large enough effect; inconclusive = small, poorly fitted or top-dose-only effect, or another doubt; inactive = no such curve, though single readings can be large or run the other way; note: potency is the fitted concentration of half-maximal effect
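Cells seeded at 1,000/well and cultured 4 h, then compounds added followed by HCVcc-Cre virus (~0.5 moi). After 44 h further culture, luciferase substrate was added, plates held 15 min at room temperature, and luminescence read for 15 sec.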
Lassa entry inh: qHTS for Inhibitors of binding or entry into cells for Lassa Virus; Lassa virus pseudotype entry inhibition, cell reporter; 300,000 tested, 1.2% active; Potency, µM (series often up to 37.9 µM), without a hit: top-dose activity change, negative = inhibition, usual class: inhibitors; calls by dose curve; tested in HEK293 cells; note: potency is the fitted concentration of half-maximal effect; nearly all actives have a fitted effect of over 50% in size
Active calls of the source: *; [ ] = another dose, or the depositor's remark. The list is not random: actives were taken first. Their share in the collection is about 7.9%. % is set by controls: 0 for no effect and ±100 for the full control effect.

`COC(=O)[C@H](Cc1ccccc1)NS(=O)(=O)N[C@@H](Cc1ccccc1)C(=O)OC` gave FMDV inh 19%, HCMV antiviral -62* and HCV inhibitor 11%.
For COc1ccc(CC(=O)Nc2cc(-c3nc4cccnc4s3)ccc2C)cc1 the results were FMDV inh 31%, HCMV antiviral 75 and Lassa entry inh 1%[46.1 µM].
`CCN(CC)c1ccc(C=C(c2nnnn2-c2ccccc2)c2nnnn2-c2ccccc2)cc1` gave FMDV inh 0%, MARV entry inh inconclusive, HCMV antiviral -39, HCV inhibitor inconclusive and Lassa entry inh 2.5µM*.
Screening COc1ccc(NC(=O)Cn2c(=O)n(Cc3ccccc3OC)c(=O)c3cccnc32)cc1Cl returned FMDV inh -5%, MARV entry inh inconclusive and HCMV antiviral -39.
`Cc1cccn2c(=O)cc(CSc3nnc(NC(=O)COc4ccc(F)cc4)s3)nc12` gave FMDV inh -16%, HCMV antiviral -24 and Lassa entry inh 14%[46.1 µM].
COc1ccc(-n2nc(-c3ccc(C)cc3)c3cnc4cc(F)c(F)cc4c32)cc1 was read as FMDV inh -20%, MARV entry inh -2%[46.1 µM], HCMV antiviral -4 and Lassa entry inh 3%[46.1 µM].
Cc1ccc2oc3c(c(=O)c2c1)C(c1ccccc1F)N(c1ccccn1)C3=O (stereo not drawn) was read as FMDV inh 0%, MARV entry inh -2%[46.1 µM], HCMV antiviral -8 and Lassa entry inh 4%[46.1 µM].
`COCCN(CCOC)c1nc(-c2ccc(C)cc2)nc2ccccc12` gave FMDV inh 7%, HCMV antiviral -27 and HCV inhibitor -28%.
`COc1ccc2c(c1)OC(C)CN(CCNC(=O)c1cc3cc(F)ccc3[nH]1)C2` (stereo not drawn) gave FMDV inh 17%.
For O=S(Cc1ccc(Br)cc1)Cc1nnc(SCc2c(Cl)cccc2Cl)n1-c1ccccc1 (stereo not drawn) the results were FMDV inh 28µM*, MARV entry inh inconclusive, HCMV antiviral inconclusive, HCV inhibitor inconclusive and Lassa entry inh inconclusive.
For CCCN1C(=O)c2cc(C(=O)Nc3ccccc3OC)ccc2C1Nc1ccccc1OC (stereo not drawn) the results were FMDV inh inconclusive, MARV entry inh inconclusive, HCMV antiviral -29, HCV inhibitor 11µM* and Lassa entry inh inconclusive.
`COC(=O)c1cccc(Nc2ncnc3ccc(C)cc23)c1` gave MARV entry inh inconclusive, HCMV antiviral -15, HCV inhibitor -23% and Lassa entry inh 14%.
For CCOC(=O)c1c(NC(=O)C2=C(C)NC(=S)NC2c2ccc(C)cc2)sc(C)c1C (stereo not drawn) the results were FMDV inh -22%, MARV entry inh inconclusive, HCMV antiviral 49, HCV inhibitor 10µM* and Lassa entry inh inconclusive.
Screening COc1cccc(N2CCN(C(=O)Cn3c(-c4cccs4)cc4ccccc43)CC2)c1 returned FMDV inh -23%, HCMV antiviral 1 and Lassa entry inh -13%[46.1 µM].
Screening c1ccc2c(-c3cncc4ccccc34)cncc2c1 returned FMDV inh -15%, MARV entry inh 13µM*, HCMV antiviral -30, HCV inhibitor 8% and Lassa entry inh inconclusive.
Screening COc1cc2c(cc1OC)CN(C(=O)c1nn(Cc3ccccc3)c(=O)c3ccccc13)CC2 returned FMDV inh -26%, MARV entry inh inconclusive, HCMV antiviral inconclusive, HCV inhibitor 10µM* and Lassa entry inh inconclusive.
For NCC(c1ccccc1)(c1ccccc1)c1ccccc1 the results were FMDV inh -25%, MARV entry inh 7.9µM*, HCMV antiviral 1, HCV inhibitor -21% and Lassa entry inh 1%.
`COc1ccccc1N1CCN(C(=O)C(C)N(c2ccc(C)c(C)c2)S(C)(=O)=O)CC1` (stereo not drawn) gave FMDV inh 35µM*, MARV entry inh -28%, HCMV antiviral -15, HCV inhibitor inconclusive and Lassa entry inh -18%.
`COC(=O)Cn1cnc2c(Cl)nc(F)nc21` gave FMDV inh inconclusive, MARV entry inh 1%, HCMV antiviral -13 and HCV inhibitor 5.6µM*.
`CC(C)NC(=O)NC(=O)CN1c2cccc3cccc(c23)S1(=O)=O` gave FMDV inh -5%, HCMV antiviral 3 and HCV inhibitor -3%.
Cc1occc1C(=O)/C(C#N)=C/c1ccc(O)c(Br)c1 was read as FMDV inh -2%, MARV entry inh 3%[46.1 µM], HCMV antiviral 2 and HCV inhibitor 1%.
Cc1ccc(C)c(S(=O)(=O)NCC(c2ccco2)S(=O)(=O)c2ccc(F)cc2)c1 (stereo not drawn) was read as FMDV inh 27%, HCMV antiviral -35 and Lassa entry inh inconclusive.
Screening CSc1ccccc1NC(=O)c1cc(S(=O)(=O)N(C)C)ccc1N1CCCC1 returned FMDV inh -25%, MARV entry inh -2%, HCMV antiviral -31, HCV inhibitor 9% and Lassa entry inh -10%.
Screening O=S(=O)(c1ccc(Cl)cc1)N1CCN(c2ccccn2)CC1 returned FMDV inh 0%, MARV entry inh 7%, HCMV antiviral 22, HCV inhibitor 17% and Lassa entry inh -9%.
CCOc1ccc(NC(=O)c2sc3nc(-c4ccc(OC)cc4)cn3c2C)cc1 was read as FMDV inh 17%, HCMV antiviral 40 and Lassa entry inh 17%[46.1 µM].
`CCN1CCc2nc3ccccc3c(C(=O)Nc3ccc(NC(C)=O)cc3)c2C1` gave FMDV inh -5%, HCMV antiviral 0 and HCV inhibitor 14%.
`c1ccc(Nc2nc(-c3ccccc3)nc3ccccc23)cc1` gave FMDV inh -20%, HCMV antiviral -22 and HCV inhibitor 14µM*.
For O=C(O/N=C\c1ccc(N2CCCCC2)c([N+](=O)[O-])c1)c1cccc(Cl)c1 the results were FMDV inh 3%, MARV entry inh -7%, HCMV antiviral -12, HCV inhibitor 7% and Lassa entry inh 0%.
COC(=O)C1=CO[C@@H](O)[C@@H]2C(CO)=CC[C@H]12 was read as MARV entry inh 19% and Lassa entry inh 8%.
O=C(NCc1ccco1)c1cccn2c(=O)c3cc4ccccc4cc3nc12 was read as MARV entry inh 2%.
For COc1ccc(/C(C)=N/Nc2nc3ccccc3nc2C)cc1 the results were FMDV inh 0%, MARV entry inh inconclusive, HCMV antiviral -1, HCV inhibitor 13µM* and Lassa entry inh inconclusive.
For COc1cccc(-n2sc3c(c2=S)-c2cc(OC)ccc2NC3(C)C)c1 the results were FMDV inh -28%, MARV entry inh inconclusive, HCMV antiviral -24, HCV inhibitor 10µM* and Lassa entry inh inconclusive.
Screening COc1cc(CN2CCCC(n3cc(C(=O)N4CCCCC4)nn3)C2)cc(OC)c1OC (stereo not drawn) returned FMDV inh -9%.
For COc1ccc(CNC(=O)c2ccc(NC(=O)N3CCSc4ncccc43)cc2)c(OC)c1 the results were FMDV inh -18%, HCMV antiviral 0 and Lassa entry inh -12%[46.1 µM].

Assay outcomes (PubChem BioAssay)
